The supplement of paper PMC8728848
The full list was thinned out, with the strongest signals kept by preference.

Tests used:
Assay in all cases: glycan array binding signal (z-score within array); higher = stronger binding
Details in all cases: glycan notation: IUPAC condensed, linker removed
Fuc(a1-2)Gal(b1-4)GlcNAc = biological target: Fuc(a1-2)Gal(b1-4)GlcNAc
How it was run: (§1)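 The binding signal is a Z-score computed within each array. Data were drawn from 3228 arrays in the Consortium for Functional Glycomics database, restricted to those with a known protein sequence. Scores were averaged over arrays of the same protein sequence at different concentrations or buffers, and over linkers, and negative values can be taken as non-binding.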

[1] = biological target: Fuc(a1-2)Gal(b1-4)GlcNAc(b1-2)[Fuc(a1-2)Gal(b1-4)GlcNAc(b1-4)]Man(a1-3)[Fuc(a1-2)Gal(b1-4)GlcNAc(b1-2)Man(a1-6)]Man(b1-4)GlcNAc(b1-4)GlcNAc
How it was run: as §1

[2] = biological target: Fuc(a1-2)[Gal(a1-3)]Gal(b1-4)[Fuc(a1-3)]Glc
How it was run: as §1

[3] = biological target: Fuc(a1-2)[GalNAc(a1-3)]Gal(b1-3)GlcNAc(b1-2)Man(a1-3)[Fuc(a1-2)[GalNAc(a1-3)]Gal(b1-3)GlcNAc(b1-2)Man(a1-6)]Man(b1-4)GlcNAc(b1-4)GlcNAc
How it was run: as §1

[4] = biological target: Fuc(a1-3)[Gal(b1-4)]GlcNAc
How it was run: as §1

[5] = biological target: Fuc(a1-3)[Gal(b1-4)]GlcNAc(b1-3)Gal(b1-3)[Fuc(a1-4)]GlcNAc
How it was run: as §1

[6] = biological target: Gal(a1-3)[Gal(a1-4)]Gal(b1-4)GlcNAc
How it was run: as §1

Gal(a1-6)Glc = biological target: Gal(a1-6)Glc
How it was run: as §1

[7] = biological target: Gal(b1-3)GlcNAc(b1-2)[Gal(b1-3)GlcNAc(b1-6)]Man(a1-6)[Gal(b1-3)GlcNAc(b1-2)Man(a1-3)]Man(b1-4)GlcNAc(b1-4)GlcNAc
How it was run: as §1

[8] = biological target: Gal(b1-4)GlcNAc(b1-2)[Gal(b1-4)GlcNAc(b1-6)]Man(a1-6)[Gal(b1-4)GlcNAc(b1-2)Man(a1-3)]Man(b1-4)GlcNAc(b1-4)GlcNAc
How it was run: as §1

[9] = biological target: Gal(b1-4)GlcNAc(b1-3)Gal(b1-4)Glc
How it was run: as §1

[10] = biological target: Gal(b1-4)GlcNAc(b1-3)Gal(b1-4)[Fuc(a1-3)]GlcNAc(b1-3)Gal(b1-4)[Fuc(a1-3)]GlcNAc
How it was run: as §1

Gal3S(b1-4)GlcNAc = biological target: Gal3S(b1-4)GlcNAc
How it was run: as §1

[11] = biological target: Gal3S(b1-4)[Fuc(a1-3)]Glc6S
How it was run: as §1

GalNAc(b1-3)Gal = biological target: GalNAc(b1-3)Gal
How it was run: as §1

[12] = biological target: GalNAc(b1-3)Gal(a1-4)Gal(b1-4)GlcNAc(b1-3)Gal(b1-4)Glc
How it was run: as §1

[13] = biological target: GlcNAc(a1-4)Gal(b1-4)GlcNAc(b1-3)Gal(b1-4)GlcNAc(b1-3)Gal(b1-4)GlcNAc
How it was run: as §1

[14] = biological target: GlcNAc(b1-2)Man(a1-3)[GlcNAc(b1-2)Man(a1-6)]Man(b1-4)GlcNAc(b1-4)GlcNAc
How it was run: as §1

[15] = biological target: GlcNAc(b1-2)[GlcNAc(b1-4)]Man(a1-3)[GlcNAc(b1-4)][GlcNAc(b1-2)[GlcNAc(b1-6)]Man(a1-6)]Man(b1-4)GlcNAc(b1-4)GlcNAc
How it was run: as §1

[16] = biological target: GlcNAc(b1-3)Gal(b1-4)GlcNAc(b1-3)Gal(b1-4)GlcNAc
How it was run: as §1

Kdn(a2-3)Gal(b1-3)GalNAc = biological target: Kdn(a2-3)Gal(b1-3)GalNAc
How it was run: as §1

Kdn(a2-3)Gal(b1-4)GlcNAc = biological target: Kdn(a2-3)Gal(b1-4)GlcNAc
How it was run: as §1

[17] = biological target: Man(a1-2)Man(a1-2)Man(a1-3)Man
How it was run: as §1

[18] = biological target: Man(a1-2)Man(a1-2)Man(a1-6)[Man(a1-3)]Man
How it was run: as §1

[19] = biological target: Man(a1-2)Man(a1-3)[Man(a1-2)Man(a1-6)]Man
How it was run: as §1

[20] = biological target: Man(a1-2)Man(a1-3)[Man(a1-2)Man(a1-6)]Man(a1-6)[Man(a1-2)Man(a1-2)Man(a1-3)]Man
How it was run: as §1

[21] = biological target: Man(a1-2)Man(a1-3)[Man(a1-2)Man(a1-6)]Man(a1-6)[Man(a1-2)Man(a1-2)Man(a1-3)]Man(b1-4)GlcNAc(b1-4)GlcNAc
How it was run: as §1

[22] = biological target: Man(a1-2)Man(a1-3)[Man(a1-6)]Man(a1-6)[Man(a1-2)Man(a1-3)]Man(b1-4)GlcNAc(b1-4)GlcNAc
How it was run: as §1

[23] = biological target: Man(a1-2)Man(a1-6)[Man(a1-3)]Man(a1-6)[Man(a1-2)Man(a1-2)Man(a1-3)]Man
How it was run: as §1

[24] = biological target: Man(a1-2)Man(a1-6)[Man(a1-3)]Man(a1-6)[Man(a1-2)Man(a1-2)Man(a1-3)]Man(b1-4)GlcNAc(b1-4)GlcNAc
How it was run: as §1

[25] = biological target: Man(a1-3)[Man(a1-6)]Man(a1-6)[Man(a1-2)Man(a1-3)]Man(b1-4)GlcNAc(b1-4)GlcNAc
How it was run: as §1

[26] = biological target: Man(a1-3)[Man(a1-6)]Man(b1-4)GlcNAc(b1-4)GlcNAc
How it was run: as §1

[27] = biological target: Neu5Ac(a2-3)Gal(b1-3)[Fuc(a1-4)]GlcNAc(b1-3)Gal(b1-3)[Fuc(a1-4)]GlcNAc
How it was run: as §1

[28] = biological target: Neu5Ac(a2-3)Gal(b1-4)GlcNAc(b1-6)[Gal(b1-3)]GalNAc
How it was run: as §1

[29] = biological target: Neu5Ac(a2-6)Gal(b1-4)GlcNAc(b1-2)Man(a1-3)[GlcNAc(b1-2)Man(b1-4)GlcNAc(b1-2)Man(a1-6)]Man(b1-4)GlcNAc(b1-4)GlcNAc
How it was run: as §1

[30] = biological target: Neu5Ac(a2-6)GlcNAc(b1-4)GlcNAc(b1-4)GlcNAc
How it was run: as §1

[31] = biological target: Neu5Ac(a2-8)Neu5Ac(a2-3)Gal(b1-3)GalNAc(b1-4)[Neu5Ac(a2-8)Neu5Ac(a2-3)]Gal(b1-4)Glc
How it was run: as §1

[32] = biological target: Neu5Ac(a2-8)Neu5Ac(a2-8)Neu5Ac(a2-3)Gal(b1-4)Glc
How it was run: as §1

[33] = biological target: Neu5Ac(a2-8)Neu5Ac(a2-8)Neu5Ac(a2-8)Neu5Ac(a2-3)[GalNAc(b1-4)]Gal(b1-4)Glc
How it was run: as §1

Neu5Ac(b2-6)GalNAc = biological target: Neu5Ac(b2-6)GalNAc
How it was run: as §1

[34] = biological target: Neu5Gc(a2-3)Gal(b1-3)[Fuc(a1-4)]GlcNAc
How it was run: as §1

Neu5Gc(a2-3)Gal(b1-4)Glc = biological target: Neu5Gc(a2-3)Gal(b1-4)Glc
How it was run: as §1

B1: Gz-CVNH (Gibberella zeae) (protein)
chain: MGSSHHHHHHSSGLVPRGSHMGNFHESSNNIWLEDGHILHAECGNGEGDYVESTLDLDYYIGNDDGSFSWGGENFSGSASNITLDIEGDDNIPVLRAELNPMDGDPVEANVNLSERIGNDCGTLIFLA
- glycan array binding signal (z-score) (Fuc(a1-2)Gal(b1-4)GlcNAc): -0.133
- glycan array binding signal (z-score) [1]: -0.106
- glycan array binding signal (z-score) [2]: -0.109
- glycan array binding signal (z-score) [3]: -0.121
- glycan array binding signal (z-score) [4]: -0.14
- glycan array binding signal (z-score) [5]: -0.114
- glycan array binding signal (z-score) [6]: -0.135
- glycan array binding signal (z-score) (Gal(a1-6)Glc): -0.128
- glycan array binding signal (z-score) [7]: -0.096
- glycan array binding signal (z-score) [8]: -0.094
- glycan array binding signal (z-score) [9]: -0.114
- glycan array binding signal (z-score) [10]: -0.14
- glycan array binding signal (z-score) (Gal3S(b1-4)GlcNAc): -0.166
- glycan array binding signal (z-score) [11]: 0.005
- glycan array binding signal (z-score) (GalNAc(b1-3)Gal): -0.146
- glycan array binding signal (z-score) [12]: -0.132
- glycan array binding signal (z-score) [13]: -0.131
- glycan array binding signal (z-score) [14]: -0.129
- glycan array binding signal (z-score) [15]: -0.112
- glycan array binding signal (z-score) [16]: -0.14
- glycan array binding signal (z-score) (Kdn(a2-3)Gal(b1-3)GalNAc): -0.14
- glycan array binding signal (z-score) (Kdn(a2-3)Gal(b1-4)GlcNAc): -0.117
- glycan array binding signal (z-score) [17]: 3.53
- glycan array binding signal (z-score) [18]: 7.75
- glycan array binding signal (z-score) [19]: 1.63
- glycan array binding signal (z-score) [20]: 12.7
- glycan array binding signal (z-score) [21]: 2.82
- glycan array binding signal (z-score) [22]: 5.4
- glycan array binding signal (z-score) [23]: 9.9
- glycan array binding signal (z-score) [24]: 8.33
- glycan array binding signal (z-score) [25]: 1.34
- glycan array binding signal (z-score) [26]: -0.119
- glycan array binding signal (z-score) [27]: -0.074
- glycan array binding signal (z-score) [28]: -0.115
- glycan array binding signal (z-score) [29]: -0.09
- glycan array binding signal (z-score) [30]: -0.14
- glycan array binding signal (z-score) [31]: -0.156
- glycan array binding signal (z-score) [32]: -0.128
- glycan array binding signal (z-score) [33]: -0.142
- glycan array binding signal (z-score) (Neu5Ac(b2-6)GalNAc): -0.108
- glycan array binding signal (z-score) [34]: -0.134
- glycan array binding signal (z-score) (Neu5Gc(a2-3)Gal(b1-4)Glc): -0.113
